From PubChem BioAssay (NCI)
About 83,000 compounds went through this panel and 20% of them were active in at least one assay; those are over-represented in the sample as a whole.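 Cell lines were cultured in 96-well plates, exposed to a single compound concentration, and assessed for percent growth 48 hours later.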 A number with no mark means an inactive call. The source made the active and inactive calls. Rule for the calls: active = growth percent below 10; inactive = the rest.

Each compound was assayed on MDA-MB-468 breast (assay: NCI-60 one-dose screen, 48 h (100 = growth as untreated, 0 = no growth, -100 = all killed)). Details: 10 µM unless noted.
With `c1csc(-c2cc(-c3cc(-c4cccs4)[nH]n3)n[nH]2)c1` the growth was 77.3%.
Work on `NC(=O)C1CC2C=CC1C2` (stereo unspecified) yielded a growth of 109%.
With `Cn1ccc(=Nc2ccc(NC(=O)c3ccc(N=c4ccn(C)c5ccc([N+](=O)[O-])cc45)cc3)cc2)cc1` the growth was -2.24% (active).
For `CCN(CC)c1ccc2nc3c4ccccc4c(=NC(=O)c4ccccc4-c4c5ccc(N(CC)CC)cc5[o+]c5cc(N(CC)CC)ccc45)cc-3oc2c1`, the growth was -59.2% (active).
`O=C1CSC(c2ccccc2)N1c1ccccc1` (stereo unspecified) was tested, and the growth was 90.6%.
In the case of `C[C@@H]1CC[C@@H]2[C@@H]1[C@H](OC(=O)c1ccc3ccccc3c1)[C@]1(C3CCCCC3)C[C@@H](OC(=O)CO)[C@@]2(C)O1`, the growth is reported as 63.6%.
In the case of `CCN(CC)CCOC(=O)N1c2ccccc2Sc2ccccc21`, the growth is reported as 96.3%.
For `C=C(C)[C@@H]1CC[C@]2(COC(=O)c3ccccc3C(=O)O)CC[C@]3(C)[C@H](CC[C@@H]4[C@@]5(C)CC[C@H](OC(=O)c6ccccc6C(=O)O)C(C)(C)[C@@H]5CC[C@]43C)[C@@H]12`, the growth was -22.5% [100 µM] (active).
Work on `OC(COc1cccc2ccccc12)CN1CCN(c2ccccc2Cl)CC1` (stereo unspecified) yielded a growth of 89.7%.
In the case of `COc1cc(-c2cc(/C=C/C(=O)c3ccc(Cl)c(Cl)c3)[nH]n2)cc(OC)c1OC`, the growth is reported as 7.24% (active).
`C/C1=C\CC[C@@]2(C)O[C@H]2[C@H]2OC(=O)C(CN3CCN(CC4C(=O)O[C@H]5[C@H]4CC/C(C)=C/CC[C@@]4(C)O[C@@H]54)CC3)[C@@H]2CC1` (stereo partly specified) gave a growth of 46.1%.
